{"source": "PubChem BioAssay (NCI)", "note": "The panel holds about 83,000 compounds, 20% with a hit somewhere; the sample as a whole holds those more often.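 Plates (96-well) were seeded with cells, treated with compound at one concentration, and incubated for 48 hours before percent growth was determined.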 Calls of active or inactive are those of the source. How the source made its calls: active means growth percent below 10; inactive means the rest."}
{"test_system": "NCI/ADR-RES ovarian", "assay": "NCI-60 one-dose screen, 48 h (100 = growth as untreated, 0 = no growth, -100 = all killed)", "conditions": "10 µM unless noted"}
{"molecule": "COc1ccc(S(=O)(=O)n2cc(C=O)c3ccccc32)c(OC)c1", "growth": "51% (inactive)"}
{"molecule": "C#C[C@]1(O)CC[C@H]2[C@@H]3CC=C4c5sc(Nc6cc(Cl)ccn6)nc5CC[C@]4(C)[C@H]3CC[C@@]21C", "growth": "34.7% (inactive)"}
{"molecule": "N#C/C(=C\\c1ccc2ccccc2c1)C(=O)Nc1sc2c(c1C#N)CCC2", "growth": "103% (inactive)"}
{"molecule": "CN1CCN(Cc2ccc(NC(=O)c3cncc(C#Cc4cnc5ccc(O[C@H]6CCOC6)nn45)c3)cc2C(F)(F)F)CC1", "growth": "-30.9% (active)"}
{"molecule": "C/C=C/C=C1\\C[C@H]2CO[C@H](O2)C1=O", "growth": "98.1% (inactive)"}
{"molecule": "O=C(NNc1nc2cc(F)cc(F)c2n2cccc12)c1ncccn1", "growth": "-1.21% (active)"}
{"molecule": "C#CCOc1ccc(/C=N/Nc2nc(-c3cc(Cl)ccc3Cl)cs2)cc1", "growth": "95% (inactive)"}
{"molecule": "COc1ccc(-c2nc(SCC(C)C)nc(N/N=C\\c3cccc([N+](=O)[O-])c3)c2C#N)cc1", "growth": "51.5% (inactive)"}
{"molecule": "CNC(=O)c1cc(Oc2ccc3nc(NC(=O)c4ccc(CN5CCN(C)CC5)c(C(F)(F)F)c4)sc3c2)ccn1", "growth": "78% (inactive)"}
{"molecule": "C#C[C@]1(O)CC[C@H]2[C@@H]3CC=C4c5sc(Nc6ccc(OC)nc6)nc5CC[C@]4(C)[C@H]3CC[C@@]21C", "growth": "59% (inactive)"}
{"molecule": "O=C1Nc2ccc(Br)cc2/C1=N\\c1nnc(-c2ccc(Cl)cc2)o1", "growth": "36.9% (inactive)"}
{"molecule": "CC(C)c1nn(-c2ccccc2)c(N2CCCCC2)c1/C=N/NC(N)=S", "growth": "86.9% (inactive)"}
{"molecule": "COc1cc(/C=C/C(=O)c2ccc(N3CCN(C)CC3)cc2)ccc1F", "growth": "82.8% (inactive)"}
{"molecule": "CC1CCN(S(=O)(=O)c2ncsc2-c2ccccc2)CC1", "growth": "90% (inactive)"}
{"molecule": "O=C1[C@@H]2Cc3c([nH]c4ccccc34)[C@H](c3c(Cl)cccc3Cl)N2C(=O)CN1C1CCN(Cc2ccccc2)CC1", "growth": "18.5% (inactive)"}
{"molecule": "C#C[C@]1(O)CC[C@H]2[C@@H]3CC=C4c5sc(Nc6ccncc6)nc5CC[C@]4(C)[C@H]3CC[C@@]21C", "growth": "33.1% (inactive)"}
{"molecule": "C#CCOc1ccc(/C=N/Nc2nc(-c3cc4cc(Br)cc(Br)c4oc3=O)cs2)cc1", "growth": "94.9% (inactive)"}
{"molecule": "O=C1c2c(c3c4cccnc4[nH]c3c3ccc4ccccc4c23)C(=O)N1CCN1CCCCC1", "growth": "41.2% (inactive)"}
{"molecule": "NS(=O)(=O)Oc1ccc2nc(Nc3ccc(F)c(F)c3)ccc2c1", "growth": "94.6% (inactive)"}
{"molecule": "Cc1ccc(-c2csc(N/N=C/c3nc4ccccc4n3C3CC3)n2)cc1", "growth": "72.9% (inactive)"}
{"molecule": "O=C1c2c(c3c4cc(Br)ccc4[nH]c3c3ccc4ccccc4c23)C(=O)N1CCN1CCCCC1", "growth": "6.23% (active)"}
{"molecule": "Cc1cnc2nc(NN)[nH]n12", "growth": "104% (inactive)"}
{"molecule": "O=C(NCCCCCCNC(=O)c1c2c(nc3ccccc13)-c1cccnc1SC2)c1c2c(nc3ccccc13)-c1cccnc1SC2", "growth": "77.2% (inactive)"}
{"molecule": "COc1cc(/C=N/n2cnc3oc(-c4ccccc4)cc3c2=N)cc(CN2CCCC2)c1O", "growth": "16.6% (inactive)"}
{"molecule": "C#C[C@]1(O)CC[C@H]2[C@@H]3CC=C4c5sc(Nc6cccc(Cl)n6)nc5CC[C@]4(C)[C@H]3CC[C@@]21C", "growth": "23% (inactive)"}
